Measured values published in PubChem BioAssay (NCI).
Several values for one entry are separate records, joined by “and”; a condition that tells them apart may be missing. Equal values may be shown once. The panel holds about 83,000 compounds, 20% with a hit somewhere; the sample as a whole holds those more often.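 Note: values are percent growth. 100 is the growth of untreated cells, values between 100 and 0 indicate rising inhibition; between -100 and 0 indicates cell death.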 Activity calls are given as the source filed them. Rule for the calls: active = growth percent below 10; inactive = the rest.

Tests used:
Assay in all cases: NCI-60 one-dose screen, 48 h (100 = growth as untreated, 0 = no growth, -100 = all killed)
Settings in all cases: 10 µM unless noted
SK-MEL-2 melanoma = system: SK-MEL-2 melanoma
EKVX NSCLC = system: EKVX NSCLC
SN12C renal = system: SN12C renal
UO-31 renal = system: UO-31 renal
TK-10 renal = system: TK-10 renal
ACHN renal = system: ACHN renal
CAKI-1 renal = system: CAKI-1 renal
A498 renal = system: A498 renal
CCRF-CEM leukemia = system: CCRF-CEM leukemia
MOLT-4 leukemia = system: MOLT-4 leukemia
SR leukemia = system: SR leukemia
RPMI-8226 leukemia = system: RPMI-8226 leukemia
OVCAR-8 ovarian = system: OVCAR-8 ovarian
OVCAR-5 ovarian = system: OVCAR-5 ovarian
OVCAR-4 ovarian = system: OVCAR-4 ovarian
SK-OV-3 ovarian = system: SK-OV-3 ovarian
IGROV1 ovarian = system: IGROV1 ovarian
OVCAR-3 ovarian = system: OVCAR-3 ovarian
HS 578T breast = system: HS 578T breast
NCI/ADR-RES ovarian = system: NCI/ADR-RES ovarian

Measured: growth

CCCCCCCCCCCCC[C@H](O)C[C@H](O)[C@H](C)N
active: SR leukemia -35.7% [1.25 µM]
inactive: SK-MEL-2 melanoma 113% [1.25 µM] | EKVX NSCLC 99.4% [1.25 µM] | SN12C renal 105% [1.25 µM] | UO-31 renal 112% [1.25 µM] | TK-10 renal 137% [1.25 µM] | ACHN renal 102% [1.25 µM] | CAKI-1 renal 110% [1.25 µM] | A498 renal 93.7% [1.25 µM] | CCRF-CEM leukemia 25% [1.25 µM] | MOLT-4 leukemia 51.7% [1.25 µM] | RPMI-8226 leukemia 33.2% [1.25 µM] | OVCAR-8 ovarian 89.7% [1.25 µM] | OVCAR-5 ovarian 86.1% [1.25 µM] | OVCAR-4 ovarian 123% [1.25 µM] | SK-OV-3 ovarian 125% [1.25 µM] | IGROV1 ovarian 133% [1.25 µM] | OVCAR-3 ovarian 103% [1.25 µM] | HS 578T breast 117% [1.25 µM] | NCI/ADR-RES ovarian 85.9% [1.25 µM]

C=C1CCC2C3(C)COC(c4ccc(NC(C)=O)cc4)OC3CCC2(C)C1C/C=C1/C(=O)OCC1O (stereo not given)
inactive: SK-MEL-2 melanoma 84.4% | EKVX NSCLC 39.6% | SN12C renal 91.6% | UO-31 renal 68.3% | TK-10 renal 75.3% | ACHN renal 65.8% | CAKI-1 renal 87.7% | A498 renal 57% | CCRF-CEM leukemia 27.3% | MOLT-4 leukemia 26.7% | SR leukemia 25.2% | OVCAR-8 ovarian 44.7% | OVCAR-5 ovarian 74.9% | OVCAR-4 ovarian 23.7% | SK-OV-3 ovarian 79.6% | IGROV1 ovarian 84.4% | OVCAR-3 ovarian 76.2% | HS 578T breast 54% | NCI/ADR-RES ovarian 36.1%
active: RPMI-8226 leukemia 6.14%

CC1=CC(C)(C)NC(=S)N1c1ccc(Cl)cc1
inactive: SK-MEL-2 melanoma 101% and 94.3% | EKVX NSCLC 91.5% and 106% | SN12C renal 95.6% and 99% | UO-31 renal 82.2% | TK-10 renal 99.7% and 98.7% | ACHN renal 94.7% and 99.9% | CAKI-1 renal 91.6% and 97.8% | A498 renal 104% | CCRF-CEM leukemia 105% and 89.1% | MOLT-4 leukemia 95% and 96.8% | SR leukemia 97.8% and 93% | RPMI-8226 leukemia 100% | OVCAR-8 ovarian 100% and 104% | OVCAR-5 ovarian 95% and 104% | OVCAR-4 ovarian 103% | SK-OV-3 ovarian 122% and 93.2% | IGROV1 ovarian 96.4% | OVCAR-3 ovarian 110% and 104% | HS 578T breast 102% and 113% | NCI/ADR-RES ovarian 103% and 112%

Cc1[nH]c(C(=O)Nc2nc3ccc(NC(=O)CCN)cc3s2)c(Cl)c1Cl
inactive: SK-MEL-2 melanoma 96.4% | EKVX NSCLC 76.3% | SN12C renal 65.4% | UO-31 renal 80.4% | TK-10 renal 113% | ACHN renal 43.2% | CAKI-1 renal 31.5% | A498 renal 65.3% | CCRF-CEM leukemia 15.3% | MOLT-4 leukemia 12.9% | RPMI-8226 leukemia 78.4% | OVCAR-8 ovarian 56.1% | OVCAR-5 ovarian 92.5% | OVCAR-4 ovarian 44.8% | SK-OV-3 ovarian 107% | IGROV1 ovarian 68.4% | OVCAR-3 ovarian 77.3% | HS 578T breast 90.8% | NCI/ADR-RES ovarian 58.4%
active: SR leukemia 6.56%

[2H]C([2H])([2H])Oc1cc(F)ccc1/C=C/C(=O)/C=C(/C=C/c1ccc(F)cc1OC([2H])([2H])[2H])OB(F)F
active: CCRF-CEM leukemia 2.38% | MOLT-4 leukemia 1.25% | RPMI-8226 leukemia 3.53% | OVCAR-8 ovarian 4.99% | NCI/ADR-RES ovarian 1.89%
inactive: SK-MEL-2 melanoma 48% | EKVX NSCLC 76.6% | SN12C renal 42.6% | UO-31 renal 49.5% | TK-10 renal 43.6% | ACHN renal 14.8% | CAKI-1 renal 18.2% | A498 renal 89% | SR leukemia 41.7% | OVCAR-5 ovarian 104% | OVCAR-4 ovarian 17.5% | SK-OV-3 ovarian 101% | IGROV1 ovarian 12% | OVCAR-3 ovarian 10.5% | HS 578T breast 46.3%

NC(N)=NC(N)=NCCCc1ccco1
inactive: SK-MEL-2 melanoma 96.1% | EKVX NSCLC 113% | SN12C renal 108% | UO-31 renal 102% | TK-10 renal 86.2% | ACHN renal 107% | CAKI-1 renal 96.4% | A498 renal 118% | CCRF-CEM leukemia 101% | MOLT-4 leukemia 93.2% | SR leukemia 110% | RPMI-8226 leukemia 106% | OVCAR-8 ovarian 96% | OVCAR-5 ovarian 114% | OVCAR-4 ovarian 104% | SK-OV-3 ovarian 103% | IGROV1 ovarian 99.8% | OVCAR-3 ovarian 102% | HS 578T breast 109% | NCI/ADR-RES ovarian 103%
